The whole screen tested about 350,000 compounds, of which about 31,000 (8.9%) were called active. About 15% were inconclusive and are not listed. The call rests on the fitted dose curve; in most records, active means well fitted inhibition curve with a large enough effect; inconclusive means small, poorly fitted or top-dose-only effect; inactive means no such curve, though single readings can be large or run the other way. What follows is part of a selection rich in actives, with near analogues and random picks from the rest. More than one record can exist for a structure, and the calls need not agree.
Target: Histone-lysine N-methyltransferase EHMT2 (Homo sapiens) (UniProt Q96KQ7)
Sequence (Q96KQ7 913-1193 limits assumed): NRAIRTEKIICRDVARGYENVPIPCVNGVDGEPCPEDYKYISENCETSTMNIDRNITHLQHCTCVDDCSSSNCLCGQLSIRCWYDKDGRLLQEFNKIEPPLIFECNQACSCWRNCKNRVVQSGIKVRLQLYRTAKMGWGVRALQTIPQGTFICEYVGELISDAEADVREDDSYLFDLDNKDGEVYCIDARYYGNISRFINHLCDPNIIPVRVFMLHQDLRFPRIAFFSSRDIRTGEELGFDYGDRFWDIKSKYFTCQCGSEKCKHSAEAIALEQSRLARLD
Assay: qHTS Assay for Inhibitors of Histone Lysine Methyltransferase G9a; further: nearly all actives have a fitted effect of over 75% in size
Conditions: G9a H3K9 monomethylation, AlphaScreen, 2 h; series mostly up to 59 µM; activity, negative = inhibition: at the top concentration
Outline: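 Using a bead-based AlphaScreen, monomethylated H3K9 product from 2 h room-temperature reactions (G9a 20 nM, peptide 500 nM, SAM 20 uM) was detected with 0.5 ug/mL rabbit anti-H3K9me1 antibody.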
On the % scale 0 is the no-effect control and ±100 the full control effect; potency means the concentration at half of the fitted maximal effect.

Row | Structure (SMILES) | activity, negative = inhibition | Potency
1 | CC1(C)O[C@@H]2[C@H](O1)[C@@H](COS(=O)(=O)O)O[C@H]2n1ccc(=O)[nH]c1=O | 2.02% [at 2.33 µM] (inactive) | –
2 | CCc1nc(C)ccc1OCC(=O)N(CC)CC | – | 28.2 µM (active)
3 | CC1Cc2ccccc2N1C(=O)CSc1nnc(-c2ccc(S(=O)(=O)N3CCCC3)cc2)n1C (centres undefined) | -19.1% (inactive) | –
4 | O=C(N/N=C/c1ccc(Cl)c(Cl)c1)c1ccc2nc[nH]c2c1 | -14% [at 102 µM] (inactive) | –
5 | CCCCn1c(N)c(N(CCOC)C(=O)c2sc3ccccc3c2Cl)c(=O)[nH]c1=O | 0.384% [at 0.501 µM] (inactive) | –
6 | Cc1ccsc1CN(C(=O)c1oc2ccc(Br)cc2c1C)C1CCS(=O)(=O)C1 (centres undefined) | -4.15% (inactive) | –
7 | Cc1ccc(S(=O)(=O)NCc2nc3nc(C)cc(C)n3n2)cc1 | -4.11% (inactive) | –
8 | Cc1cccc(NC(=O)N2CCC(CN3CCc4ccccc4C3)CC2)c1C | 10.2% (inactive) | –
9 | Cc1cc(C)cc(NS(=O)(=O)c2cc3c(cc2C)NC(=O)CO3)c1 | -45.7% (inactive) | –
10 | COc1ccc(NC(C)=O)cc1NC(=O)CN1CCN(c2ccc(F)cc2)CC1 | 2.49% (inactive) | –
11 | O=C(C1COc2ccccc2O1)N(Cc1cccnc1)c1nc2c(F)cc(F)cc2s1 (centres undefined) | -4.58% (inactive) | –
12 | OC(c1ccc(Cl)cc1)C(CN1CCOCC1)c1ccccc1 (centres undefined) | -30.5% [at 2.33 µM] (inactive) | –
13 | CN(CC(=O)NC1CCN(Cc2ccccc2)CC1)S(=O)(=O)c1ccc(Cl)s1 | -1.26% [at 2.33 µM] (inactive) | –
14 | Cc1ccc(C)n1-c1nnc(N2CCC(C(=O)NCc3ccc(F)cc3)CC2)s1 | 4.77% (inactive) | –
15 | COc1cc([N+](=O)[O-])ccc1NC(=O)CN1CCCC1 | -15.7% (inactive) | –
16 | CCCCn1c(=S)[nH]c2cc(S(=O)(=O)N3CCCCC3)ccc21 | – | 1.78 µM (active)
17 | CC1=C(C(=O)Nc2cc(C)ccn2)C(c2cnn(C)c2)C2=C(CC(c3ccccc3)CC2=O)N1 (centres undefined) | 13.4% (inactive) | –
18 | Cc1cc(C)c(S(=O)(=O)n2cc(C(C)C(N)C(=O)O)c3ccccc32)c(C)c1 (centres undefined) | 11.6% [at 12.7 µM] (inactive) | –
19 | Cn1ccnc1SCC(=O)Nc1ccc2c(c1)OCCO2 | 34.5% [at 102 µM] (inactive) | –
20 | Cc1cc(=O)n2nc(N3CCCC(C(=O)NCc4cccc(Cl)c4)C3)sc2n1 (centres undefined) | 14.8% [at 102 µM] (inactive) | –
21 | O=S(=O)(c1ccc(Cl)cc1)c1nnn2c1nc(NC1CCCC1)c1sccc12 | 1.91% (inactive) | –
22 | Nc1nc(SCC(=O)NN(c2ccccc2)c2ccccc2)n[nH]1 | 8.39% (inactive) | –
23 | C(=N/N1CCN(c2ccccc2)CC1)/c1cccs1 | – | 10 µM (active)
24 | COC(=O)C1=C(C)NC(=S)NC1c1ccc(OCC(=O)N2CC(C)OC(C)C2)c(OC)c1 (centres undefined) | -3.57% [at 12.7 µM] (inactive) | –

Row | Structure (SMILES) | activity, negative = inhibition | Potency
25 | CCOc1ccc(CCNC(=O)COC(=O)CCS(=O)(=O)c2ccc(C)cc2)cc1OCC | -3.67% [at 0.501 µM] (inactive) | –
26 | C=CCn1c(SCC(=O)NCC2CCCO2)nc2sc(C)c(C)c2c1=O (centres undefined) | 48.6% [at 102 µM] (inactive) | –
27 | CN1CCN(CCC(=O)N/N=C/C=C2\N(C)c3ccccc3C2(C)C)CC1 | – | 31.6 µM (active)
28 | CN(C)C(CNC(=O)c1cccc(S(=O)(=O)Nc2ccc(Br)cc2)c1)c1ccco1 (centres undefined) | – | 50.1 µM (active)
29 | CC(NC(=O)c1ccccc1F)c1cccc2ccccc12 (centres undefined) | 0% [at 2.33 µM] (inactive) | –
30 | COc1ccccc1N1CCN(C2C(=O)c3ccccc3N2C(C)=O)CC1 (centres undefined) | -29% (inactive) | –
31 | Cn1c(=O)c(C(=O)O)nn(-c2ccccc2)c1=O | -33.3% (inactive) | –
32 | CCOc1ccc(N(CC)S(=O)(=O)N2CCCC(C(=O)NCc3ccc(SC)cc3)C2)cc1 (centres undefined) | -30.4% (inactive) | –
33 | Cc1nn(-c2nc(-c3ccccc3)cc(C(F)(F)F)n2)c(C)c1Cl | 32% (inactive) | –
34 | CCN(CCCNC(=O)c1cc(Nc2ccc(OC)cc2)nc2ccccc12)c1cccc(C)c1 | -28.7% (inactive) | –
35 | C/C(=N\NC(=S)NCc1ccccc1)c1ccc(Cl)cc1 | 9.66% (inactive) | –
36 | CC1(C)O[C@@H]2[C@H](O1)[C@@H](CO)O[C@H]2n1c(N2CCCCC2)nc2c(N)ncnc21 | 9.14% [at 0.501 µM] (inactive) | –
37 | CCc1cc2c(cc3c(=O)n(CC(=O)N4CCN(c5cc(Cl)ccc5C)CC4)nc(CC)n32)s1 | -1.08% (inactive) | –
38 | Cc1ccc(CCNC(=O)Cn2c(-c3cccs3)cc3cc(F)ccc32)cc1 | 1.67% (inactive) | –
39 | S=C(NC1CCCCC1)NN1CCOCC1 | – | 50.1 µM (active)
40 | COc1ccc(C(=O)Nc2ccccc2C(=O)N/N=C/c2ccccc2OC)cc1 | 14.1% [at 0.501 µM] (inactive) | –
41 | CCCCCn1c(CCCNC(=O)c2ccccc2OC)nc2ccccc21 | – | inactive
42 | CCCCN(C(=O)c1ccc2ccccc2c1)c1c(N)n(CCCC)c(=O)[nH]c1=O | -3.76% (inactive) | –
43 | O=C(O)c1cccc(N2C(=O)Nc3ccccc3N2O)c1 | -16.3% (inactive) | –
44 | Cc1ccccc1C(=O)NC(=S)NC1CC1 | -4% [at 102 µM] (inactive) | –
45 | Cc1nc(-c2ccc([N+](=O)[O-])cc2)c(-c2ccccc2)o1 | – | 15.8 µM (active)
46 | Cc1ccc(C)c(N2CCN(Cc3nnc(-c4ccccc4)o3)CC2)c1 | -2.97% (inactive) | –
47 | Cc1ccc(CNC(=O)CCS(=O)(=O)c2ccc3c(c2)CC(C)N3C(=O)C2CC2)o1 (centres undefined) | 17.4% [at 0.0925 µM] (inactive) | –
48 | Cc1cccc(C(=O)OC(C)C(=O)NC2CCCc3ccccc32)c1O (centres undefined) | 18.2% [at 12.7 µM] (inactive) | –

Row | Structure (SMILES) | activity, negative = inhibition | Potency
49 | O=S(=O)(Nc1ccc2nc(-c3cccc(Cl)c3)oc2c1)c1ccccc1 | 8.09% (inactive) | –
50 | Cc1cccc(NC(=O)Nc2ccc(OCc3ccccc3)cc2)n1 | 8.02% [at 2.33 µM] (inactive) | –
51 | Nc1ccn(CC(=O)N2CCN(c3ccccn3)CC2)c(=O)n1 | -0.804% [at 0.501 µM] (inactive) | –
52 | Cc1cccc(C(=O)N2CCc3cc(CNC(=O)Cc4ccc(F)cc4)ccc32)c1 | -0.833% (inactive) | –
53 | CCN(CC(=O)Nc1ccc(S(=O)(=O)N2CCCC2)cc1)CC(=O)Nc1cccc(OC)c1 | – | 31.6 µM (active)
54 | CCOC(=O)c1c(C)oc2nc(C)nc(Nc3ccc(CC)cc3)c12 | -15% (inactive) | –
55 | O=C(N/N=C/c1cc([N+](=O)[O-])ccc1O)/C(=C\c1cccs1)NC(=O)c1ccccc1 | 18.9% (inactive) | –
56 | Cc1ccc(Cl)cc1N(C)C(=O)Cn1nc(Cc2cccnc2)c2ccccc2c1=O | -0.885% (inactive) | –
57 | COc1ccc(S(=O)(=O)N2CCN(CC(=O)NCC3(N4CCOCC4)CCCCC3)CC2)cc1 | -3.79% [at 12.7 µM] (inactive) | –
58 | COc1cc(C(c2c(NC(=O)c3ccco3)sc(C)c2C)N2CCOCC2)cc(OC)c1OC (centres undefined) | – | 50.1 µM (active)
59 | COc1ccc(CNC(=O)COC(=O)CCS(=O)(=O)c2ccc(C)cc2)cc1OC | 8.78% [at 102 µM] (inactive) | –
60 | COc1ccccc1/C=N/N1CCN(Cc2ccccc2Cl)CC1 | 7.68% [at 0.501 µM] (inactive) | –
61 | CCc1ccc(NC(=O)CN2C(=O)C(c3ccccc3)=NC23CCCCCC3)cc1 | 9.48% (inactive) | –
62 | O=C1N/C(=C/c2cccn2-c2ccccc2)C(=O)N1c1cccc(Cl)c1 | – | 1 µM (active)
63 | COc1ccc(-n2ccn(CC(=O)Nc3ccc(C)c(C)c3)c(=O)c2=O)cc1OC | -34.1% (inactive) | –
64 | COC(=O)[C@]1(C)N[C@H](c2ccc(-c3ccc(Cl)c(Cl)c3)cc2)[C@@H]2C(=O)N(C)C(=O)[C@@H]21 | 12.5% [at 2.33 µM] (inactive) | –
65 | COC(=O)c1ccc(C(=O)NC2CC(C)(C)Cc3c2cnn3-c2ccc(F)cc2)nc1 (centres undefined) | 33.1% [at 102 µM] (inactive) | –
66 | O=C(/C=C/c1ccco1)Nc1cccc(-c2nc3ccccc3[nH]2)c1 | – | 25.1 µM (active)
67 | CSCCC1NC2(C(=O)Nc3ccc(Cl)cc32)[C@@H]2C(=O)N(C3CCCC3)C(=O)[C@H]12 (some centres undefined) | – | 50.1 µM (active)
68 | CN1CCN(c2ncc3c(n2)CC(c2ccccc2F)CC3=O)CC1 (centres undefined) | -7.44% [at 102 µM] (inactive) | –
69 | COc1ccc(S(=O)(=O)n2nc(C)c(S(=O)(=O)N3CCOCC3)c2C)cc1 | – | 79.4 µM (active)
70 | Cc1c(C(=O)NNC(=O)c2ccncc2)oc2ccccc12 | 1.49% [at 12.7 µM] (inactive) | –
71 | Cc1cc(Cl)ccc1OCC(=O)N(Cc1ccc(N(C)C)cc1)C1CCS(=O)(=O)C1 (centres undefined) | – | 10 µM (active)
72 | COC(=O)c1ccc(C)c(NC(=O)C2CC(=O)N(C3CCCC(C)C3C)C2)c1 (centres undefined) | -4.66% (inactive) | –

Row | Structure (SMILES) | activity, negative = inhibition | Potency
73 | O=C(Nc1cccc(-c2cccc(Cl)c2)c1)C1CCN(C2CCC2)CC1 | -4.3% [at 0.0925 µM] (inactive) | –
74 | COC(=O)c1ccccc1NC(=O)c1cnn(-c2ccc(F)cc2)c1-n1cccc1 | -2.86% (inactive) | –
75 | Cc1ccc(Nc2cc(C)nc3c(C)ccc([N+](=O)[O-])c23)cc1 | – | 11.2 µM (active)
76 | CCOc1ccc(CN2CCN(Cc3ccon3)CC2CCO)cc1 (centres undefined) | -37.7% [at 102 µM] (inactive) | –
77 | COc1cc(OC)cc(C(=O)Nc2c(C(=O)Nc3ccc(F)cc3)oc3ccccc23)c1 | -21.7% (inactive) | –
78 | CC(=O)N1c2ccc(S(=O)(=O)N3CCCC(C(=O)Nc4cccc(F)c4)C3)cc2CC1C (centres undefined) | -7.59% [at 12.7 µM] (inactive) | –
79 | COc1ccc(-c2nc3ccccc3o2)cc1NC(=O)c1cc([N+](=O)[O-])ccc1N1CCOCC1 | 3.44% (inactive) | –
80 | CCCC(=O)N(CCc1ccccc1)Cc1nc2ccccc2c(=O)[nH]1 | 10.1% (inactive) | –
81 | CC1CCN(S(=O)(=O)c2ccc3c(ccn3CC(=O)O)c2)CC1 | 1.09% [at 102 µM] (inactive) | –
82 | CC(C)(C)NCC(O)COc1cccc2[nH]c(=O)[nH]c12 (centres undefined) | 21.7% [at 12.7 µM] (inactive) | 1.12 µM (active)
83 | CC(=O)c1c(C)n(S(=O)(=O)c2ccc(Cl)cc2)c2ccc(NS(=O)(=O)c3ccc(Cl)cc3)cc12 | -47.6% (inactive) | –
84 | O=C(/C=C/c1ccccc1)Nc1cc(-c2nc3cc(Cl)ccc3o2)ccc1Cl | 10.9% (inactive) | –
85 | S=C(NCc1ccco1)Nc1ccc2c(c1)OCCO2 | – | 44.7 µM (active)
86 | CCc1ccc(NC(=O)c2cc(S(=O)(=O)N3CCCC(C)C3)cn2C)cc1 (centres undefined) | -3.12% (inactive) | –
87 | COc1ccc(OC)c(S(=O)(=O)Nc2c(C)nn(C)c2C)c1 | 3.63% [at 12.7 µM] (inactive) | –
88 | CC(=O)C[C@@H](O)CC(=O)[C@H]1OC(=O)CCCCCCc2ccccc21 | 7.19% [at 0.501 µM] (inactive) | –
89 | CCOc1ccc2nc(N(CCCN(C)C)C(=O)c3ccc(C(=O)c4ccccc4)cc3)sc2c1 | – | 44.7 µM (active)
90 | CC(=O)CCC(=O)c1ccc2ccccc2c1 | 18.9% (inactive) | –
91 | COc1ccc(NC(=O)CSc2nnc(-c3nnn(-c4ccc(F)cc4)c3C)o2)cc1 | 20% (inactive) | –
92 | COc1ccc(-c2cc3ncccc3cn2)cc1 | -3.56% [at 0.501 µM] (inactive) | –
93 | Cc1ccc(S(=O)(=O)NNC(=O)/C=C/c2cccc(F)c2)cc1 | 10.6% [at 102 µM] (inactive) | –

From PubChem BioAssay AID504332 (National Center for Advancing Translational Sciences (NCATS), 2011)
